Bioassay records deposited in PubChem by National Center for Advancing Translational Sciences (NCATS).
Compounds with a hit are over-represented: about 12% of the library has one in this group of screens.
JMJD2A Tudor inh: JMJD2A Tudor domain (human) inhibition; O75164; AlphaScreen JMJD2A-Tudor / H3K4me3 peptide binding; Potency, µM (top dose mostly 114 µM), most hits filed as inhibitors; 4.4% of 390,000 active; AID 504339; note: nearly all actives have a fitted effect of over 50% in size
BAZ2B block: blocks human BAZ2B; AlphaScreen BAZ2B-H3K14Ac peptide displacement; Potency, µM (titrated, usually from 114 µM), hits mostly inhibitors; 4.4% of 360,000 active; AID 504333; note: nearly all actives have a fitted effect of over 60% in size
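Protein-peptide AlphaScreen: BAZ2B 50 nM, b-H3K14Ac 50 nM, 1x PBS pH 7.4 + 0.01% Tween-20. Preincubation 30 min RT; cpd 30 min RT (top 110 uM); beads 20 min RT, light-protected.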
G9a block: inhibitors of human histone lysine methyltransferase G9a; Q96KQ7; G9a H3K9 monomethylation, AlphaScreen, 2 h; Potency, µM (titrated, usually from 102 µM), usual class: inhibitors; 8.8% of 350,000 active; note: nearly all actives have a fitted effect of over 75% in size
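G9a (20 nM) preincubated 15 min RT with compounds, then 500 nM biotinylated H3K9 peptide and 20 uM SAM added; 2 h RT reaction. Monomethyl-H3K9 product detected by AlphaScreen with anti-H3K9me1 antibody, streptavidin donor and anti-rabbit IgG acceptor beads.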
PLK1 PBD inh: PLK1 (human) polo-box domain binding inhibition | P53350 | Potency, µM, actives largely listed as inhibitors | AID 720504 | 2.8% of 360,000 active | Plk1 PBD binding of FITC phosphopeptide, fluorescence polarization; note: series mostly up to about 57 µM; nearly all actives have a fitted effect of over 65% in size
Target sequence (P53350 whole entry, looked up, the tested form may be a part): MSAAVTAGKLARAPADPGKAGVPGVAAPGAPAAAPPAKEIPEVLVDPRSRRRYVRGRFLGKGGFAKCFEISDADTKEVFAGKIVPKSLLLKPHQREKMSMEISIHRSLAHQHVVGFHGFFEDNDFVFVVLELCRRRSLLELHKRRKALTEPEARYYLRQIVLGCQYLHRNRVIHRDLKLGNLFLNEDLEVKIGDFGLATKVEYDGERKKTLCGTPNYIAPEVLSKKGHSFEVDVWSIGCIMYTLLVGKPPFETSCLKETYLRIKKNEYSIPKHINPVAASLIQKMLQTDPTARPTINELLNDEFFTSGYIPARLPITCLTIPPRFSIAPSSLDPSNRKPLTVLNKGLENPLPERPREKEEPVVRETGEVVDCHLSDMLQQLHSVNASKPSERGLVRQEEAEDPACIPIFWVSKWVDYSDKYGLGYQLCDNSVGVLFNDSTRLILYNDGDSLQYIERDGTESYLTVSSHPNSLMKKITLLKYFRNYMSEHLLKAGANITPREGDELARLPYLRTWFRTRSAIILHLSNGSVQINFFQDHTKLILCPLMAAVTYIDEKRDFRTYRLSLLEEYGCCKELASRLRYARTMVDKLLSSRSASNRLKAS
HP1b binding inh: HP1-beta chromodomain-methylated histone interaction inhibition; P83916; AlphaScreen HP1-beta / biotin-H3K9me3 peptide binding; Potency, µM (series often up to 114 µM), actives largely listed as inhibitors; 0.56% of 390,000 active; note: nearly all actives have a fitted effect of over 70% in size
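AlphaScreen: HP1-beta (50 nM) preformed 30 min with biotin-H3(1-18)K9me3 peptide (50 nM) in PBS pH 7.4, 0.01% Tween-20. Compound added for 30 min at RT, then streptavidin donor/nickel chelate acceptor beads (10 ug/mL) for 30 min.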
Sfp inh: blocks B. subtilis Sfp PPTase activity. Q9F4F7. Biochemical Sfp PPTase activity, qHTS. Potency, µM, actives largely listed as inhibitors. 3.5% of 310,000 active. AID 1490;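 note: the enzyme is Sfp with the accession as filed and its product quenches rhodamine fluorescence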
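Fluorescence-quenching assay with 15 nM Sfp, 5 uM rhodamine-CoA and 12.5 uM BHQ-2-labelled ybbR peptide in pH 7.6 Hepes/MgCl2 buffer. Enzyme was pre-incubated with compound for 15 min at room temperature. Rate was taken from the 30-min fluorescence change (525/598 nm).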
Large screens that a line does not name were inactive. Calls come from the whole dose curve; as a rule, active = well fitted curve in the direction sought with a large enough effect; inconclusive = small, poorly fitted or top-dose-only effect, or another doubt; inactive = no such curve, though single readings can be large; an effect the other way counts as inactive or inconclusive.

COc1cc(C2c3cc4c(cc3OC(N3CCCCC3)C2C)OCO4)cc(OC)c1O (stereo unspecified)	none (no result: BAZ2B block, G9a block, Sfp inh)
Cc1ccc(-c2nnc(SCC(=O)NC3CCCC3)n2N)cc1	none (no result: BAZ2B block, G9a block, Sfp inh)
Cc1cccc(NC(=S)Nc2ccc(N3CCOCC3)cc2)c1C	G9a block 39.8µM
COc1ccccc1CCNCc1ccc(OC)c(OCc2ccccc2)c1	JMJD2A Tudor inh 3.2µM, BAZ2B block inconclusive, G9a block inconclusive, HP1b binding inh inconclusive, Sfp inh inconclusive
Cn1nc(C(=O)NC2CCCCC2)c2c1-c1ccccc1S(=O)(=O)C2	none (no result: G9a block)
Cc1ccc(/C=N\NC(=O)CNC(=O)C23CC4CC(CC(C4)C2)C3)o1	Sfp inh 56.2µM
COc1ccccc1-c1nc(SCc2ccccn2)n[nH]1	G9a block 50µM
O=S(=O)(NC(=S)NC1CCCCC1)c1ccccc1	G9a block 25µM, Sfp inh inconclusive
CCc1ccc[n+](-c2[nH]c(=O)sc2/C=N/N=C(\[O-])CCn2c3ccccc3c3ccccc32)c1	BAZ2B block inconclusive, G9a block 45µM, HP1b binding inh inconclusive
COCCNC(=S)Nc1ccc([N+](=O)[O-])cc1C	Sfp inh 56µM (no result: G9a block)
Cc1cccc(C(=O)Nc2nc3nc(-c4ccccc4)cc(=O)n3[nH]2)c1	BAZ2B block inconclusive (no result: PLK1 PBD inh, Sfp inh)
COc1ccc(C(=O)C2CCCN(C(=O)CSC)C2)cc1OC (stereo unspecified)	G9a block 71µM
COc1ccc(O)c(/C=N/NS(=O)(=O)c2ccc(C)cc2)c1	none
CC1=C(C(=O)Nc2ccc(C(=O)N3CCN(c4ccccc4F)CC3)cc2)SCCO1	JMJD2A Tudor inh inconclusive, BAZ2B block inconclusive
COc1ccccc1NC(=S)c1ccccc1	G9a block 7.94µM, PLK1 PBD inh 26.7µM, Sfp inh 31.6µM
O=C(NCc1ccccc1Cl)c1ccc(NC(=O)N2CCSc3ncccc32)cc1	none (no result: PLK1 PBD inh, Sfp inh)
CN1CCN(CC(O)COc2ccc(Cl)cc2)CC1 (stereo unspecified)	G9a block 56µM
CCNC(=O)c1c(N)sc2c1CCCCC2	G9a block inconclusive, Sfp inh 35µM (no result: JMJD2A Tudor inh, PLK1 PBD inh, HP1b binding inh)
Cc1ccc(-n2c(C)cc(C(=O)C(=O)Nc3ccccc3)c2C)c(C)c1	none (no result: PLK1 PBD inh, Sfp inh)
Cc1[nH]nc(SCC(=O)Nc2ccc(C#N)cc2)c1[N+](=O)[O-]	G9a block 35µM
CC(=O)N1CC=CC1(C)C(=O)O (stereo unspecified)	G9a block 50.1µM
COc1nc(-c2ccccc2)c2cc(C)ccc2n1	JMJD2A Tudor inh inconclusive, PLK1 PBD inh 21µM (no result: G9a block)
Cn1ccnc1C(=O)c1cc(SCC(=O)N2CCOCC2)nc2ccccc12	none
Fc1cccc(NC(=S)N2CCc3ccccc32)c1	G9a block inconclusive
COc1ccc(C(=O)NNC2=CC(=O)CC(C)(C)C2)cc1	none
Cc1ccc(-n2c(-c3ccccc3)n[nH]c2=S)c(C)c1	JMJD2A Tudor inh inconclusive, G9a block 1.78µM
CCOc1cc(C2C3=C(CCCC3=O)OC3=C2C(=O)CCC3)cc([N+](=O)[O-])c1O	BAZ2B block inconclusive, G9a block inconclusive
O=C(O)C1(Nc2ccccc2)CCCC1	none (no result: BAZ2B block, G9a block, Sfp inh)
CCOC(=O)c1ccc(N2CCN(c3ccc(F)cc3)CC2)c(NC(=O)Nc2ccc(CC)cc2)c1	none (no result: PLK1 PBD inh, Sfp inh)
CCCn1c(SC(C)C(=O)NC2CC2)nnc1-c1ccncc1 (stereo unspecified)	none (no result: Sfp inh)
CCOc1cc(C#N)ccc1OCC(=O)N1CCN(C(=O)c2cccs2)CC1	none (no result: Sfp inh)
COc1ccc(-n2c(COc3ccc(C)cc3)nnc2SCC(N)=O)cc1	G9a block 32µM
CN1CCN(CC(=O)n2c3c(c4ccccc42)CCCC3)CC1	JMJD2A Tudor inh 56µM, BAZ2B block inconclusive, G9a block 40µM
CCSc1nc2sc3c(c2c(=O)[nH]1)CCCC3	none
CN1CCc2c(sc3c2C(=O)NC(c2ccccn2)N3)C1 (stereo unspecified)	JMJD2A Tudor inh 20µM, BAZ2B block 45µM, G9a block 25µM, PLK1 PBD inh inconclusive, Sfp inh 16µM
